What all share (assay): NCI-60 one-dose screen, 48 h (100 = growth as untreated, 0 = no growth, -100 = all killed)
Conditions in all cases: 10 µM unless noted

Assay [1] relates to HCT-15 colon.
Assay [2] concerns HT29 colon.
Assay [3] concerns SNB-75 CNS.
Assay [4] deals with SNB-19 CNS.
For assay [5], the system named is U251 CNS.
Assay [6] has as its system PC-3 prostate.
Assay [7] concerns SK-MEL-5 melanoma.
The subject of assay [8] is UACC-62 melanoma.
In assay [9] the test system is LOX IMVI melanoma.
In assay [10] the test system is SK-MEL-28 melanoma.
Assay [11] relates to SK-MEL-2 melanoma.
For assay [12], the system named is EKVX NSCLC.
For assay [13], the system named is SN12C renal.
Assay [14] relates to UO-31 renal.
Assay [15] concerns TK-10 renal.
For assay [16], the system named is ACHN renal.
For assay [17], the system named is CAKI-1 renal.
Assay [18] deals with CCRF-CEM leukemia.
For assay [19], the system named is A498 renal.
Assay [20] deals with MOLT-4 leukemia.

About 83,000 compounds went through this panel and 20% of them were active in at least one assay; those are over-represented in the sample as a whole.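 The endpoint reported here, percent growth, reads 100 for growth as untreated, 0 for no net growth and -100 for all cells dead.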 A number with no mark means an inactive call. Activity calls are given as the source filed them. How the source made its calls: active means growth percent below 10; inactive means the rest.

As to `COc1cccc(C(=O)OCC(O)C(=O)NC23CC4CC(CC(C4)C2)C3)c1` (stereo unspecified), the growth in assay [1] is 96.9%; in assay [2], 101%; in assay [3], 95.2%; in assay [4], 97.2%; in assay [5] it was 94.1%; in [6] it was 93.3%. Besides, the growth in assay [7] was 99.2%; in assay [8], 93.4%; in assay [9], 95.4%; in [10] it was 104%; in assay [11], 101%; in assay [12] it was 97.4%. Moreover, the growth in assay [13] was 95.5%; in assay [14], 87.1%; in assay [15], 96.4%; in [16], 97.2%; in assay [17], 99.8%; in [18], 86.3%.
Turning to `C=CCn1c(SCC(=O)Nc2ccc(C(=O)/C=C/c3ccc(OC)cc3)cc2)nnc1-c1ccccc1`, the growth was 83.4% in [1]; 85.3% in [2]; 70.6% in assay [3]; 83.9% in [4]; 98.1% in assay [5]; 67.1% in [6]. Besides, the growth in assay [7] is 92.2%; in assay [8], 74.5%; in assay [9] it was 87.2%; in assay [10], 89.4%; in assay [11], 82.4%; in assay [12] it was 88.4%. The growth in assay [13] is 89.2%; in assay [14], 69.4%; in assay [15], 98%; in assay [16], 92.5%; in [17], 93.1%; in [19] it was 97.3%. The growth in assay [18] was 84.5%; in assay [20], 61.1%.
On to `CCCCn1sc(=O)n(Cc2ccc(CNC(=O)OCc3ccc4c(Cl)cc(Cl)c(O)c4n3)cc2)c1=O`, for which the growth in assay [1] was 19%; in assay [2], 101%; in assay [3], 81.1%; in assay [4], 52.5%; in [5], 41.1%; in [6], 58.5%. Besides, the growth is 59.5% in assay [7]; 47.9% in assay [8]; 46% in [9]; 69.2% in [10]; 85.6% in assay [11]; 86.7% in assay [12]. Also, the growth in assay [13] is 57.6%; in assay [14], 18.3%; in [15] it was 78%; in assay [16] it was 30.8%; in [17] it was 54.6%; in assay [19] it was 91%. Also, the growth is 32% in [18] and 33.5% in [20].
With `CN1C(=O)/C(=C/c2ccc(C(=O)Nc3ncc(Cc4ccc(F)cc4)s3)cc2)SC1=S`, the growth in assay [1] was 22.4%; in assay [2], 29.5%; in [3] it was 40.3%; in assay [4], 60.5%; in assay [5], 65.2%; in assay [6], 52.4%. The growth is 17.6% in assay [7]; 9.34% (active) in [8]; 15.4% in assay [9]; 58% in assay [10]; 71.2% in assay [11]; 48.4% in assay [12]. Besides, the growth in assay [13] was 61.8%; in [14], 46.5%; in assay [15], 53.5%; in assay [16], 28%; in assay [17] it was 16.3%; in [19], 35%. The growth in assay [18] was 47.8%; in assay [20] it was 39.6%.
As to `O=C(/C=C/C12c3ccccc3C(c3ccccc31)C1C(=O)NC(=O)C12)c1ccc(F)cc1` (stereo unspecified), the growth in [1] is -10.6% (active); in [2], -3.81% (active); in assay [3] it was 7.89% (active); in [4], 10.6%; in assay [5] it was -44.4% (active); in assay [6], 8.91% (active). The growth is 10.8% in assay [7]; -55.6% (active) in assay [8]; -53.9% (active) in assay [9]; 6.45% (active) in assay [10]; -52.2% (active) in assay [11]; 19.1% in assay [12]. In addition, the growth in assay [13] is 11.2%; in [14], 15.8%; in assay [15], 16.8%; in assay [16], 4.11% (active); in assay [17], 16.7%; in assay [19] it was -6.86% (active). Besides, the growth was -0.929% (active) in [18] and 2.98% (active) in [20].
Regarding `O=C1CC2C=CCN2C=C1NC(=O)C1CCCCC1` (stereo unspecified), the growth is 98% in assay [1]; 97.7% in [2]; 87.3% in assay [3]; 111% in assay [4]; 97.9% in [5]; 94.8% in assay [6]. Besides, the growth was 102% in [7]; 108% in assay [8]; 96.9% in assay [9]; 107% in [10]; 101% in assay [11]; 92.1% in assay [12]. Also, the growth was 110% in assay [13]; 94.9% in [14]; 90.6% in [15]; 105% in [16]; 97.7% in assay [17]; 128% in assay [19]. For the same molecule, the growth in [18] was 122%; in assay [20] it was 99.5%.
As for `COc1ccc(C2CC(c3ccc(Nc4nc(Nc5ccc(F)cc5)nc(Nc5ccc(F)cc5)n4)cc3)=NN2C(C)=O)cc1` (stereo unspecified), the growth in [1] was 94.4%; in assay [2], 100%; in [3], 101%; in assay [4] it was 85.2%; in [5], 84.5%; in [6], 68.8%. The growth in assay [7] was 71.6%; in [8] it was 103%; in assay [9] it was 103%; in assay [10] it was 110%; in assay [11] it was 72%; in assay [12], 94.8%. Besides, the growth in [13] was 116%; in assay [14], 97.7%; in [15] it was 104%; in assay [16], 84.5%; in [17], 90.6%; in [18], 23.5%.
Regarding `COc1ccc(C2=C/C(=C\c3ccc(Cl)cc3)C(=O)N2/N=C/c2ccc(Cl)cc2)cc1`, the growth in assay [1] was 98.8%; in assay [2] it was 86.8%; in [3] it was 105%; in assay [4], 96.7%; in assay [5], 84.5%; in assay [6] it was 91.4%. For the same molecule, the growth in [7] is 99.5%; in assay [8] it was 84.4%; in assay [9] it was 99.1%; in assay [10] it was 101%; in [11], 107%; in assay [12] it was 93.8%. The growth was 87.7% in assay [13]; 79.4% in assay [14]; 87.2% in [15]; 98.3% in [16]; 90.5% in assay [17]; 103% in assay [19]. The growth in assay [18] was 100%; in assay [20], 92%.
